Test results taken from ChEMBL document CHEMBL3433997, “St. Jude Leishmania screening dataset” (2016).

Each compound was assayed against Hexose transporter 1 (Plasmodium falciparum) (UniProt O97467) (assay: ST_JUDE_LEISH: Cytotoxicity at 2uM final concentration against transgenic Leishmania Mexicana promastigotes LmPfHT that are glucose transport deficient and complemented with the Plasmodium falciparum hexose transporter. Activity is measured by DNA content using SYBR green in vitro).
Assay type: functional

| Structure (SMILES) | inhibition [%] |
| --- | --- |
| N=C1SC(=Cc2cn[nH]c2-c2ccc(F)cc2)C(=O)N1c1nccs1 | 2.1 |
| CN(C)CCNCc1nc(-c2ccc3c(Nc4ccc(Oc5ccccc5)cc4)ccnc3c2)cs1 | 1.8 |
| COc1ccc(C(=O)C2CCN(CCCCNC(=O)c3ccc(NC(=O)c4ccc(Cl)cc4)cc3)CC2)c(OC)c1 | 2.82 |
| CC(=O)N(C)C1CCN(Cc2ccc(-c3ccc(-c4nc5cc(F)ccc5[nH]4)s3)cc2)C1 (centres undefined) | 5.96 |
| Cc1cc(C(F)(F)F)n2nc(C(=O)N(C)Cc3cncn3Cc3ccc(F)cc3)cc2n1 | 1.29 |
| O=C(C=Cc1ccc(Cl)c(Cl)c1)NCCCCCN1CCC(CCCNS(=O)(=O)c2cccc(C(F)(F)F)c2)CC1 | -1.72 |
| COc1ccc2nccc([C@@H](O)CN3CCC(NCc4cnc5snnc5c4)C(F)C3)c2c1 (some centres undefined) | 1.51 |
| COc1ccc2c(=NN=Cc3cccc(F)c3)cc(C)[nH]c2c1 | 4.27 |
| CC(C)(C)OC(=O)NCC(=O)N(Cc1ccccc1)Cc1ccccc1 | 4.38 |
| CC(C)c1ccc(O)cc1Nc1ccnc2ccc(C(F)(F)F)cc12 | -0.72 |
| NC1(C(=O)O)Cc2ccc(Cl)cc2C1 (centres undefined) | 2.95 |
| CCN1CCC(N(Cc2ccc(-c3ccc(C(F)(F)F)cc3)cc2)C(=O)CCCCn2c(CCc3cccc(F)c3F)nc(=O)c3ccccc32)CC1 | -1.15 |
| COc1ccc(CNCCCCCCNCc2ccc(OC)c3ccccc23)c2ccccc12 | 97.2 |
| O=C(CNC1=NCCN1)Nc1ccc(NC(=O)Nc2ccc(NC(=O)CNC3=NCCN3)cc2)cc1 | 4.85 |
| CCc1ccc(NC(=O)c2ccc(CN3CCCN(Cc4cccc(O)c4)CC3)cc2)cc1 | -1.78 |
| CC1(C)NC(N)=NC(=N)N1OCCCCCOc1ccccc1 | 0.8 |
| Cc1cccc(Cn2ccc3c(N)nc(N)nc32)c1 | 3.14 |
| COc1ccc(NC(=O)c2ccc(-c3ccc(-c4cccnc4)cc3)c(C)c2)cc1OCCN(C)C | 1.09 |
| O=C(/C=C/c1ccc(F)c(Br)c1)NCCCCCN1CCC(c2c[nH]c3ccccc23)CC1 | 0.52 |
| CN(C)CCN(Cc1ccccc1)c1ccc([N+](=O)[O-])cc1C(F)(F)F | 7.06 |
| Cc1ccc(NC(=O)c2ccc(N3CCN(c4ccncc4)CC3)cn2)cc1F | 95.4 |
| COc1ccc(C=NN=c2cc(C)[nH]c3ccc(C)cc23)c2ccccc12 | 1.75 |
| O=C(NC(=S)NCc1ccncc1)c1ccccc1 | -1.93 |
| CCCCCN1CCCC1CNS(=O)(=O)c1ccc(C(=O)Nc2ccc(C(F)(F)F)cc2)cc1 (centres undefined) | 3.41 |
